Measurements as given in PubChem BioAssay (EPA / NIEHS).
Records with an inconclusive call do not appear. The source made the active and inactive calls. How the source made its calls, unless noted: active means hit-call score of the fitted dose curve at least 0.9, where 1 is the maximum; inconclusive means response in the unintended direction; inactive means score below 0.9.

Columns and labels:
[1] = molecular target: human AMP-activated Protein Kinase, alpha 1 (AMPKa1), PRKAA1 (gene 5562) (UniProt Q13131); experiment: NVS_ENZ_hAMPKa1: NovaScreen (NVS) Enzymatic Assay for human AMP-activated Protein Kinase, alpha 1 (AMPKa1) (AID 2283130)
Sequence of human AMP-activated Protein Kinase, alpha 1 (AMPKa1), PRKAA1 (gene 5562) (Q13131 whole entry, looked up): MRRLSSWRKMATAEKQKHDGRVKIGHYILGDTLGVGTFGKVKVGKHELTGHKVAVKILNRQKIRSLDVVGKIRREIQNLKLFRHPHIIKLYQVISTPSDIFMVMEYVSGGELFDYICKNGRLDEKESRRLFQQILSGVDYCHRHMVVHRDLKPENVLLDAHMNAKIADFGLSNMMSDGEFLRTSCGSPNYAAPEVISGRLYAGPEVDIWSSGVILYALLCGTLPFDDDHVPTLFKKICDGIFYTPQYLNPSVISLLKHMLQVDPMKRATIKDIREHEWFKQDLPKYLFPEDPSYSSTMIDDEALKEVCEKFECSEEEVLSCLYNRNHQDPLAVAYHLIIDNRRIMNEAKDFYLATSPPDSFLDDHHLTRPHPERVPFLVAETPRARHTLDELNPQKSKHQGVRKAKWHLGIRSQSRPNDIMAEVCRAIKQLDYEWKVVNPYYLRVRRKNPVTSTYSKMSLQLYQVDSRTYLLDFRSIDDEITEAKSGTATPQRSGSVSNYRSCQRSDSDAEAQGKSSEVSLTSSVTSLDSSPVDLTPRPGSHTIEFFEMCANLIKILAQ
In short: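 Compounds were screened in duplicate at 25 uM, and those reaching ~30% inhibition were titrated up to 50 uM. The enzyme was recombinant human AMPKα1, and kinase turnover was read by fluorescence/mobility shift 1 h post-dosing as loss of signal versus DMSO.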

[2] = molecular target: human Aurora Kinase A - serine/threonine-protein Kinase 6 (AurA), AURKA (gene 6790) (UniProt O14965); experiment: NVS_ENZ_hAurA: NovaScreen (NVS) Enzymatic Assay for human Aurora Kinase A - serine/threonine-protein Kinase 6 (AurA) (AID 2283142)
Sequence of human Aurora Kinase A - serine/threonine-protein Kinase 6 (AurA), AURKA (gene 6790) (O14965 whole entry, looked up): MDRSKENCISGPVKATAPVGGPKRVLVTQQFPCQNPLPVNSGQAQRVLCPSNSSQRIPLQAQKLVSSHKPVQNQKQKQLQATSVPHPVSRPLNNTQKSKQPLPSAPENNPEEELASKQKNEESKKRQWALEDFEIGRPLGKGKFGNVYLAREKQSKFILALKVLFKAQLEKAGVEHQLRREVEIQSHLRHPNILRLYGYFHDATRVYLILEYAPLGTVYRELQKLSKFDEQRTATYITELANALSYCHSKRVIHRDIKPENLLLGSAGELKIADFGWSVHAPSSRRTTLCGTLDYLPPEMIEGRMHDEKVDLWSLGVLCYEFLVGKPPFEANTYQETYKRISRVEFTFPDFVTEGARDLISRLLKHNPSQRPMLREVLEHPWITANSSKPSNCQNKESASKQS
In short: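 Recombinant human AurA activity read by fluorescence after mobility-shift separation of product from substrate; 1 hour incubation. Chemicals first run in duplicate at 25 uM, then concentration series to 50 uM if over threshold; fitted relative to DMSO.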

[3] = molecular target: human Fibroblast Growth Factor Receptor 1 (FGFR1), FGFR1 (gene 2260) (UniProt P11362); experiment: NVS_ENZ_hFGFR1: NovaScreen (NVS) Enzymatic Assay for human Fibroblast Growth Factor Receptor 1 (FGFR1) (AID 2283159)
Sequence of human Fibroblast Growth Factor Receptor 1 (FGFR1), FGFR1 (gene 2260) (P11362 whole entry, looked up): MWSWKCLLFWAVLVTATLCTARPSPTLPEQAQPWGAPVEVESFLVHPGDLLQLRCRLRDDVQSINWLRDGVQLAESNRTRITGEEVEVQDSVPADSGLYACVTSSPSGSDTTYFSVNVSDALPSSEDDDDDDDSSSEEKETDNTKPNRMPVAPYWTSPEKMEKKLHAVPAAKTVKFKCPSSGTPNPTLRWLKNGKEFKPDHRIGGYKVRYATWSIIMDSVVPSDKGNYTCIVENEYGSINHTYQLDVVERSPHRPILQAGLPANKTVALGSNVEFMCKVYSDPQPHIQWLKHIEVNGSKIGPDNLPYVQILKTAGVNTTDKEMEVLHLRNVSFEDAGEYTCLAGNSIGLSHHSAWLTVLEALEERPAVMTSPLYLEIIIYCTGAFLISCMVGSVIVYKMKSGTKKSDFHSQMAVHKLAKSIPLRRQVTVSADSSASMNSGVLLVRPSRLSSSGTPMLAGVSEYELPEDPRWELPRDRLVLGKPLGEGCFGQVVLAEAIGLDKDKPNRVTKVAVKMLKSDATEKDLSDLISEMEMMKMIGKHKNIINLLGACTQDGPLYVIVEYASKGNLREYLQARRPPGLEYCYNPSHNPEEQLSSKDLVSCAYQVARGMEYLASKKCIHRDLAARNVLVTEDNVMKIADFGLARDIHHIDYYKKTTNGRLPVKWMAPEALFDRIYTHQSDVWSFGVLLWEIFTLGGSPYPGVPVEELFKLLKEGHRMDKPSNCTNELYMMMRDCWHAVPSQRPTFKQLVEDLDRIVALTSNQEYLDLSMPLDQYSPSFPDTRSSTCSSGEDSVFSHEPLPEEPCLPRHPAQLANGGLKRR
In short: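 Cell-free recombinant kinase with fluorescent substrate, product separated by electrophoretic mobility shift; read 1 hour after dosing, loss of signal relative to DMSO. Initial screen in duplicate at 25 uM, actives followed in concentration series.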

[4] = molecular target: human Mitogen-Activated Protein Kinase 1 (MAPK 1), MAPK1 (gene 5594) (UniProt P28482); experiment: NVS_ENZ_hMAPK1: NovaScreen (NVS) Enzymatic Assay for human Mitogen-Activated Protein Kinase 1 (MAPK 1) (AID 2283175)
Sequence of human Mitogen-Activated Protein Kinase 1 (MAPK 1), MAPK1 (gene 5594) (P28482 whole entry, looked up): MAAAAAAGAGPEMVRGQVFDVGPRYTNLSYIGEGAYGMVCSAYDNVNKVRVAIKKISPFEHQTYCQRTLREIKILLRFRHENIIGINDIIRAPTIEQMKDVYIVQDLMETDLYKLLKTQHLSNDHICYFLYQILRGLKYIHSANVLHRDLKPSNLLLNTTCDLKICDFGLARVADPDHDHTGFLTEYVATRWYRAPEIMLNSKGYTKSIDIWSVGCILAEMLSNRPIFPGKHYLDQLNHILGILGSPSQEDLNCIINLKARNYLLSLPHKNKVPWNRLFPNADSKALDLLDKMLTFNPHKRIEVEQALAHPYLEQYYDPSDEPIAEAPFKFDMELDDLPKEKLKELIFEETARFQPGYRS
In short: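 Cell-free recombinant human MAPK1 enzymatic assay, fluorescence/electrophoretic mobility shift read at 1 h; loss of signal vs DMSO. Primary screen in duplicate at 25 uM; actives (e.g. ≥30% inhibition) run as concentration-response up to 50 uM.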

[5] = molecular target: human MET Proto-Oncogene, Receptor Tyrosine Kinase (MET), MET (gene 4233) (UniProt P08581); experiment: NVS_ENZ_hMet: NovaScreen (NVS) Enzymatic Assay for human MET Proto-Oncogene, Receptor Tyrosine Kinase (MET) (AID 2283180)
Sequence of human MET Proto-Oncogene, Receptor Tyrosine Kinase (MET), MET (gene 4233) (P08581 whole entry, looked up): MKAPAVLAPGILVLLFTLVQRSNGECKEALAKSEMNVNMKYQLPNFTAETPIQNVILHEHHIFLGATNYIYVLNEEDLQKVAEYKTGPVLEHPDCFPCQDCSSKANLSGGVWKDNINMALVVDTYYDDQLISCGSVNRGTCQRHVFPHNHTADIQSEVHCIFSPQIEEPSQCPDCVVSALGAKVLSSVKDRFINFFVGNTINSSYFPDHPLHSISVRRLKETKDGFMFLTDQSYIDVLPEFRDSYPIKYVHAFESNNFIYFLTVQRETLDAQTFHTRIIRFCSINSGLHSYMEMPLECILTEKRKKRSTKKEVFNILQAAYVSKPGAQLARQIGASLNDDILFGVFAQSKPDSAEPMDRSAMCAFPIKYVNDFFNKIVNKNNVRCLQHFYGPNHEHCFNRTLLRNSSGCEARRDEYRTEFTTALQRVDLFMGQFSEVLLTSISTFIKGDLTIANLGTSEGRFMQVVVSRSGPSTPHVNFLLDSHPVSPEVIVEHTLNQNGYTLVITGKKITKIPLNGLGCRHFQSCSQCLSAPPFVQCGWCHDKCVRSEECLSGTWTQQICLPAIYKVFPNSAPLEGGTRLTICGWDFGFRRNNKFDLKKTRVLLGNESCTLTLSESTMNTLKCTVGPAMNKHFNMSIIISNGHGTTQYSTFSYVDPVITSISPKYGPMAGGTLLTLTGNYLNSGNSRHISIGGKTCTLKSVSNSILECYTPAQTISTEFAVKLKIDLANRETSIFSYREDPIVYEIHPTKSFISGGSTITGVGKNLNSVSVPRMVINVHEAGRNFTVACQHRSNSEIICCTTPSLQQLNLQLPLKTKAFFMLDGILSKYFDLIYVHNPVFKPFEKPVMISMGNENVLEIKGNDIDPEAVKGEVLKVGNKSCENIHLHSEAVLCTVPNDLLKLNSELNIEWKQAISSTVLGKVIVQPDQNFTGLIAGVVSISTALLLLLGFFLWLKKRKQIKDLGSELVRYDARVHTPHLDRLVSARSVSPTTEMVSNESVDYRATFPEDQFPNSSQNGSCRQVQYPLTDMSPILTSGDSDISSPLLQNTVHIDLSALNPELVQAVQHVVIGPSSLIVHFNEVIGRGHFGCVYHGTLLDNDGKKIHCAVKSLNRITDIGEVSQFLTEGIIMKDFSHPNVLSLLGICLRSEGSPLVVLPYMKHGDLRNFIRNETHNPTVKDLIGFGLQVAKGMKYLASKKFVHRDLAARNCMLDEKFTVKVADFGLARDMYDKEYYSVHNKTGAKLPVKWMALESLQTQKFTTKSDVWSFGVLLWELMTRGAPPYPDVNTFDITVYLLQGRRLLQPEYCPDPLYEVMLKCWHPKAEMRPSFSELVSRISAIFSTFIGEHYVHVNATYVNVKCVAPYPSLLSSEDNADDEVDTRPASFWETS
In short: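 Hits from a 25 uM duplicate screen were retested in concentration series up to 50 uM. Enzyme activity was measured by fluorescence after electrophoretic separation of product from substrate, 1 h after compound addition, relative to DMSO.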

[6] = molecular target: human Matrix Metalloproteinase-1 (MMP1), MMP1 (gene 4312) (UniProt P03956); experiment: NVS_ENZ_hMMP1: NovaScreen (NVS) Enzymatic Assay for human Matrix Metalloproteinase-1 (MMP1) (AID 2283181)
In short: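 Cell-free fluorescent substrate assay of human MMP1, read after 1 h. A single 25 uM duplicate screen was followed by concentration series to a maximum of 50 uM for actives meeting threshold; inhibition analysed against DMSO baseline.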

[7] = molecular target: human Protein Tyrosine Phosphatase Non-receptor Type 2 (PTPN2), PTPN2 (gene 5771) (UniProt P17706); experiment: NVS_ENZ_hPTPN2: NovaScreen (NVS) Enzymatic Assay for human Protein Tyrosine Phosphatase Non-receptor Type 2 (PTPN2) (AID 2283207)
In short: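 Activity measured as fluorescence after mobility-shift separation of substrate and product, 1 h after compound. Duplicate single-point 25 uM primary testing, concentration series for actives; inhibition scored as signal loss relative to DMSO baseline.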

[8] = molecular target: human Raf-1 Proto-Oncogene, serine/threonine Kinase (RAF1), RAF1 (gene 5894) (UniProt P04049); experiment: NVS_ENZ_hRAF1: NovaScreen (NVS) Enzymatic Assay for human Raf-1 Proto-Oncogene, serine/threonine Kinase (RAF1) (AID 2283216)
In short: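 Single-point screening at 25 uM (duplicate), followed by singleton concentration-response to 50 uM maximum for chemicals exceeding threshold. Enzyme activity from fluorescent substrate-product mobility-shift separation after 1 h, relative to DMSO.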

[9] = molecular target: human Tyrosine Protein Kinase Receptor Tie-2 (Tie2), TEK (gene 7010) (UniProt Q02763); experiment: NVS_ENZ_hTie2: NovaScreen (NVS) Enzymatic Assay for human Tyrosine Protein Kinase Receptor Tie-2 (Tie2) (AID 2283225)
Sequence of human Tyrosine Protein Kinase Receptor Tie-2 (Tie2), TEK (gene 7010) (Q02763 whole entry, looked up): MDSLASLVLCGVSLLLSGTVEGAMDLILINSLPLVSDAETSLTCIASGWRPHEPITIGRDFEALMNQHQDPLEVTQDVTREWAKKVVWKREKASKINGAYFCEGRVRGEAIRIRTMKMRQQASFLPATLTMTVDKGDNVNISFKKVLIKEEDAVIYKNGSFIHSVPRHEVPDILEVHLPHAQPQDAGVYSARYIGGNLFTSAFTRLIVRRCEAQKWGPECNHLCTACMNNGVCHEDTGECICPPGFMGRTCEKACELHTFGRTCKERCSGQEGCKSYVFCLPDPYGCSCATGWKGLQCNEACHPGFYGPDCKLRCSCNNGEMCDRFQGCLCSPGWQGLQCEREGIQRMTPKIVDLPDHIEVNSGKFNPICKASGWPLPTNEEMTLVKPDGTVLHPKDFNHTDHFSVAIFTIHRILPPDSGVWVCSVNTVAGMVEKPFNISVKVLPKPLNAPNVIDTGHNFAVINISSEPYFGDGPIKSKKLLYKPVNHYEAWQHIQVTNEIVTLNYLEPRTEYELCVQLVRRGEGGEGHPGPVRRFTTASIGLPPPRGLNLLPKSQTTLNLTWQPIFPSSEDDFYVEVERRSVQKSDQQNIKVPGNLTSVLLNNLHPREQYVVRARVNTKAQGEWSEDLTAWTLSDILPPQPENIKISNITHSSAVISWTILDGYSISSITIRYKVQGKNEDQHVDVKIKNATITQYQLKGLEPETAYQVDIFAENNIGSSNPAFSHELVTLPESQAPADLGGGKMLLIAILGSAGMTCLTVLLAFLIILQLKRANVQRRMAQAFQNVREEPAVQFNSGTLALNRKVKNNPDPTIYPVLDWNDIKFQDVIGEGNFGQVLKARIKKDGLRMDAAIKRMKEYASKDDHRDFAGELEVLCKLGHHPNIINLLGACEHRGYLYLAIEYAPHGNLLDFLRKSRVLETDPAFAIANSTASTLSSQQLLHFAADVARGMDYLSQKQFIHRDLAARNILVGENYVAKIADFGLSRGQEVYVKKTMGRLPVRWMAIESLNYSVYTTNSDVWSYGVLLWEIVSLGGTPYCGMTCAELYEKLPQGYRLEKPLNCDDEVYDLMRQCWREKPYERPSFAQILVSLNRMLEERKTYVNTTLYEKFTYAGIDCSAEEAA
In short: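 Substrate and product were separated by mobility shift and detected by fluorescence after a 1-hour reaction with recombinant Tie2. Chemicals passing a 25 uM single-point screen were titrated to a maximum of 50 uM. Results were normalized to DMSO baseline.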

[10] = molecular target: rat Monoamine Oxidase, MAO-B, Peripheral (MAOBP), Maob (gene 25750) (UniProt P19643); experiment: NVS_ENZ_rMAOBP: NovaScreen (NVS) Enzymatic Assay for rat Monoamine Oxidase, MAO-B, Peripheral (MAOBP) (AID 2283242)
Caspase-1 (Homo sapiens) = Caspase-1 (Homo sapiens) (UniProt P29466); experiment: NVS_ENZ_hCASP1: NovaScreen (NVS) Enzymatic Assay for human Caspase 1 (CASP1) (AID 2283132)
In short: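 Compounds were first tested in duplicate at 25 uM, with follow-up concentration series up to 50 uM. The bacterially expressed enzyme was read by fluorescence at 1 h post-dosing. Signal loss versus DMSO baseline indicates reduced enzyme activity.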

[11] = molecular target: rat Corticotropin Releasing Factor Receptor (CRF), Crhr1 (gene 58959) (UniProt P35353); experiment: NVS_GPCR_rCRF: NovaScreen (NVS) G Protein-Coupled Receptor Assay for rat Corticotropin Releasing Factor Receptor (CRF) (AID 2283300)
In short: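 Single-concentration (25 uM, duplicate) radioligand binding on rat cortical membrane preparations, counted by scintillation after 2 h. Activity scored as signal loss relative to DMSO negative control.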

[12] = molecular target: rat Neurotensin Receptor (NTS), Ntsr1 (gene 366274) (UniProt P20789); experiment: NVS_GPCR_rNTS: NovaScreen (NVS) G Protein-Coupled Receptor Assay for rat Neurotensin Receptor (NTS) (AID 2283308)
In short: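 Single-point duplicates at 25 uM, then concentration series to 50 uM max for hits, measured radioligand displacement on rat forebrain membrane preparations. Bound label counted by filtration scintillation at 1 h; signal loss relative to DMSO fitted.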

[13] = molecular target: human p21 Activated Kinase 4 (PAK4), PAK4 (gene 10298) (UniProt O96013); experiment: NVS_ENZ_hPAK4: NovaScreen (NVS) Enzymatic Assay for human p21 Activated Kinase 4 (PAK4) (AID 2283189)
In short: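 Extracted PAK4 enzyme activity read by fluorescence with mobility-shift separation 1 h after chemical addition. Duplicate single-concentration screen at 25 uM, DMSO as negative control.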

[14] = molecular target: human IkappaB Kinase alpha (IKKa), CHUK (gene 1147) (UniProt O15111); experiment: NVS_ENZ_hIKKa: NovaScreen (NVS) Enzymatic Assay for human IkappaB Kinase alpha (IKKa) (AID 2283167)
In short: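 Compounds first run in duplicate at 25 uM, those meeting threshold (e.g. 30% inhibition) retested to maximum 50 uM. Enzyme activity of recombinant IKKa measured by fluorescence with electrophoretic mobility shift separation, 1 hour post-dosing, DMSO baseline.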

[15] = molecular target: human NIMA (Never In Mitosis Gene A)-Related Kinase 2 (NEK2), NEK2 (gene 4751) (UniProt P51955); experiment: NVS_ENZ_hNEK2: NovaScreen (NVS) Enzymatic Assay for human NIMA (Never In Mitosis Gene A)-Related Kinase 2 (NEK2) (AID 2283188)
In short: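 Compounds were first screened in duplicate at 25 uM, with actives followed up in concentration series. Recombinant NEK2 activity, cell-free, was read 1 h after dosing by fluorescence intensity after mobility-shift separation. Signal loss was scored against DMSO.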

[16] = molecular target: human Phosphatase and Tensin Homolog (PTEN), PTEN (gene 5728) (UniProt P60484); experiment: NVS_ENZ_hPTEN: NovaScreen (NVS) Enzymatic Assay for human Phosphatase and Tensin Homolog (PTEN) (AID 2283203)
Sequence of human Phosphatase and Tensin Homolog (PTEN), PTEN (gene 5728) (P60484 whole entry, looked up): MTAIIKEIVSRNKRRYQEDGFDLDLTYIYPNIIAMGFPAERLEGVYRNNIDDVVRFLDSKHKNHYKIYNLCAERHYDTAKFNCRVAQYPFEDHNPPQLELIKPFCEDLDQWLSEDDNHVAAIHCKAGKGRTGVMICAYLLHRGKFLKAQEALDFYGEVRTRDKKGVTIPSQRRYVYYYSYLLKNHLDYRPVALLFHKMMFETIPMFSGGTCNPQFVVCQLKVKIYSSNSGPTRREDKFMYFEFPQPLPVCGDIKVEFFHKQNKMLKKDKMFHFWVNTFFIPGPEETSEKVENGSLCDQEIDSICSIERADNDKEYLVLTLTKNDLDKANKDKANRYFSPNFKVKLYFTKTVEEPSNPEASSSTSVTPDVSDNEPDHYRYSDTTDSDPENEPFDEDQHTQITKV
In short: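 Loss of fluorescent product signal after mobility-shift separation reports PTEN activity, recombinant human enzyme, 1 h after compound addition. Single 25 uM duplicate screen, then concentration-response on actives; DMSO baseline.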

[17] = molecular target: rat Adenylate Cyclase, Forskolin Stimulated, Adcy5 (gene 64532) (UniProt Q04400); experiment: NVS_ENZ_rACFSKBinding: NovaScreen (NVS) Enzymatic Assay for rat Adenylate Cyclase, Forskolin Stimulated (AID 2283232)
In short: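 Chemicals were first tested at 25 uM in duplicate, then hits run as concentration series with top concentration 50 uM. Enzyme source was rat forebrain membranes; radiometric filter read-out after 1 h, referenced to DMSO.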

[18] = test system: rat Monoamine Oxidase, MAO-A, Central (MAOAC), gene 29253; experiment: NVS_ENZ_rMAOAC: NovaScreen (NVS) Enzymatic Assay for rat Monoamine Oxidase, MAO-A, Central (MAOAC) (AID 2283243);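 further: potency refers to inhibition seen as signal drop below DMSO baseline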
In short: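 Scintillation read-out of MAO-A activity in rat brain lysate, 1.5 h post-dosing. Primary single-concentration screen: 25 uM, duplicate; actives re-tested in concentration series. DMSO = negative control/baseline.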

[19] = molecular target: human Ephrin type-A Receptor 2 (EphA2), EPHA2 (gene 1969) (UniProt P29317); experiment: NVS_ENZ_hEphA2: NovaScreen (NVS) Enzymatic Assay for human Ephrin type-A Receptor 2 (EphA2) (AID 2283155)
In short: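 Enzyme activity of recombinant EphA2 read by fluorescence after mobility-shift separation, 1 h after dosing. Chemicals first tested at 25 uM (duplicate); those passing threshold run as concentration series, top 50 uM, single replicate, relative to DMSO.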

[20] = molecular target: human Protein Tyrosine Phosphatase Receptor Type C (PTPRC), PTPRC (gene 5788) (UniProt P08575); experiment: NVS_ENZ_hPTPRC: NovaScreen (NVS) Enzymatic Assay for human Protein Tyrosine Phosphatase Receptor Type C (PTPRC) (AID 2283212)
In short: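 Absorbance-based phosphatase activity of human PTPRC protein extracted from yeast was measured 1 h post-dosing. Compounds first tested at 25 uM in duplicate, then those passing threshold in singleton concentration series to 50 uM.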

[21] = CCTE_Harrill_HTTr_Apoptosis_PRF_DMEM_12hr: (Pilot) CCTE's 12-hour Apoptosis Assessment for the High-Throughput Transcriptomics (HTTr) Platform, in MCF-7 cells cultured in phenol red-free DMEM + 10% charcoal-stripped fetal bovine serum, Harrill Lab (AID 2283985; active means hit-call score of the fitted dose curve at least 0.9, where 1 is the maximum; inactive means score below 0.9)
In short: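 Caspase-3/7 activity by CellEvent Green high content imaging after 12 h compound exposure (eight concentrations) in MCF-7 grown in phenol red-free DMEM plus 10% charcoal-stripped serum; DMSO as baseline.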

Which outcome [1] does the source give for `NCCO` here?
The outcome was “inactive”.

And the outcome [2]?
Its outcome is “inactive”.

What about the outcome [3] of the same molecule?
Its outcome is “inactive”.

And the outcome [4]?
Its outcome is “inactive”.

What about the outcome [5] of the same molecule?
Its outcome is “inactive”.

What about the outcome [6] of the same molecule?
The outcome was “inactive”.

What about the outcome [7] of the same molecule?
The outcome was “inactive”.

And the outcome [8]?
Its outcome is “inactive”.

What about the outcome [9] of the same molecule?
The outcome was “inactive”.

What about the outcome [10] of the same molecule?
The outcome was “inactive”.

What does the source list for `CCC(O)=C1C(=O)CC(C(=O)O)CC1=O` (stereo not given)?
outcome (Caspase-1 (Homo sapiens)): inactive; outcome [9]: inactive; outcome [11]: inactive

For `COc1cc(S(=O)(=O)O)c(C)cc1N=Nc1c(O)ccc2cc(S(=O)(=O)O)ccc12`, which AC50 (Caspase-1 (Homo sapiens)) is on record?
The AC50 was 25 µM (active).

And the AC50 [12]?
The AC50 was 16.8 µM (active).

Which outcome [1] does the source give for `CC(C)(C)c1ccccc1` here?
Its outcome is “inactive”.

And the outcome [13]?
Its outcome is “inactive”.

Which outcome [1] does the source give for `CN(C)c1ccc(N=NS(=O)(=O)O)cc1` here?
The outcome was “inactive”.

And the outcome [2]?
Its outcome is “inactive”.

What about the outcome [3] of the same molecule?
The outcome was “inactive”.

And the outcome [14]?
The outcome was “inactive”.

What about the outcome [5] of the same molecule?
Its outcome is “inactive”.

What about the outcome [6] of the same molecule?
Its outcome is “inactive”.

What about the outcome [15] of the same molecule?
The outcome was “inactive”.

And the outcome [16]?
The outcome was “inactive”.

And the outcome [8]?
Its outcome is “inactive”.

What about the outcome [9] of the same molecule?
Its outcome is “inactive”.

And the outcome [17]?
Its outcome is “inactive”.

And the AC50 [10]?
Its AC50 is 23.8 µM (active).

And the outcome [18]?
The outcome was “inactive”.

What about the outcome [11] of the same molecule?
The outcome was “inactive”.

Which outcome [1] does the source give for `O=C(O)c1cccc(Oc2ccccc2)c1` here?
The outcome was “inactive”.

What about the outcome [2] of the same molecule?
Its outcome is “inactive”.

And the outcome [19]?
Its outcome is “inactive”.

What about the outcome [3] of the same molecule?
The outcome was “inactive”.

And the outcome [5]?
The outcome was “inactive”.

And the outcome [16]?
The outcome was “inactive”.

With `CCOC(=O)C(C)(C)Oc1ccc(Cl)cc1` as the molecule, how does the outcome [1] read?
The outcome was “inactive”.

What about the outcome [2] of the same molecule?
Its outcome is “inactive”.

And the outcome [3]?
The outcome was “inactive”.

And the outcome [16]?
The outcome was “inactive”.

And the AC50 [7]?
The AC50 was 0.218 µM (active).

And the outcome [20]?
The outcome was “inactive”.

What about the outcome [9] of the same molecule?
The outcome was “inactive”.

And the outcome [21]?
Its outcome is “inactive”.
